# High-throughput results from PubChem.
# Hits are enriched below; roughly 1.8% of the tested compounds scored in any of these assays.
# PHOSPHO1 block: PHOSPHO1 (human) inhibition; AID 1565; inhibition, % at 13.3 µM; recombinant PHOSPHO1, absorbance phosphatase assay; actives 1.1% (n = 290,000); in the data active = inhibition above about 60%
# pCIP destab: p/CIP protein destabilization; Q05BA5; F442A p/CIP-EGFP cells, EGFP fluorescence, 16 h; decrease of EGFP signal, % at 10 µM; actives 0.01% (n = 290,000);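 active = EGFP signal decrease of at least 30% at 10 µM or well 3 SD below plate mean, unless failing retest; inactive = the rest, including hits failing retest or dose response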
# NadD inh: NadD (S. aureus) enzyme inhibition | actives 0.78% (n = 360,000) | purified NadD enzyme, colorimetric absorbance read-out | inhibition, % at 20 µM | AID 602399; in the data active = inhibition above about 26%
# UBC9 SUMO inh: blocks human SUMOylation mediated by UBC9; P63279; HTRF SUMOylation assay, SAE1/SAE2 + UBC9, in vitro; inhibition, % at 35 µM; actives 0.36% (n = 290,000); AID 2006; in the data active = inhibition above about 50%, passing the limit was not always enough
# NadD conf: confirmation of Staphylococcus aureus NadD inhibitors | AID 624309 | actives 13% (n = 2,000) | purified S. aureus NadD, colorimetric enzyme assay | inhibition, % at 20 µM | shares compounds with NadD inh; in the data active = inhibition mostly above about 42%, no sharp cut-off; inactive = mostly below about 42%
# Hits are given with their value; 0 = inactive; - = no result given.
SMILES,PHOSPHO1 block,pCIP destab,NadD inh,UBC9 SUMO inh,NadD conf
COc1ccc(O)c(C(=O)c2cc(SCC(=O)O)c3nc4sc5c(c4c(=O)n3c2)CCCC5)c1,0,0,45.8,0,0
COc1ccccc1NC(=O)c1nn(C)cc1Br,0,0,0,0,-
COc1ccc(-c2nnc(Nc3nc4c(OC)cccc4s3)o2)cc1,0,0,31,0,0
CC(=O)Nc1ccc(NC(=O)C(C)n2nc(C)c([N+](=O)[O-])c2C)cc1 (centres undefined),0,0,0,0,-
CCC1=NN(C(=O)C(=O)Nc2ccccc2OC)C(O)(C(F)(F)F)C1 (centres undefined),0,0,0,0,-
CC1(C)CC[C@]2(C(=O)O)CC[C@]3(C)C(=CC[C@@H]4[C@@]5(C)CC[C@H](O)C(C)(C)[C@@H]5CC[C@]43C)[C@@H]2C1,0,0,30,0,0
COc1ccc(-c2csc(Nc3ccc(S(=O)(=O)Nc4cc(OC)nc(OC)n4)cc3)n2)cc1,0,0,28,0,0
CN(C)c1ccc(Sc2nnc(NC(=O)Nc3ccc(Cl)cc3Cl)s2)cc1,0,0,39.1,0,0
Oc1c(Cl)cc(CN2CCOCC2)c2cccnc12,-,-,0,-,-
O=C1NC[C@H](Cc2ccccc2)N(C[C@@H]2CCCN2C[C@H](Cc2ccc(O)cc2)N2C[C@H](Cc3ccccc3)N(CCc3ccccc3)C(=O)C2=O)C1=O,-,-,30,-,0
O=C1Nc2cc(C(=O)N3CCOCC3)ccc2S/C1=C/c1ccccc1F,-,-,0,-,-
CCOC(=O)Cc1nnc(NC(=O)C(CC)Sc2nnc3c4ccccc4n(C)c3n2)s1 (centres undefined),0,0,0,0,-
Cc1ccc(-c2csc(N)n2)cc1,-,-,0,-,-
O=C(CCNS(=O)(=O)c1ccc(OC(F)(F)F)cc1)NCCc1c[nH]c2ccccc12,-,-,0,-,-
O=C(/C=C/c1cccc([N+](=O)[O-])c1)NC(=S)Nc1cccc(NC(=O)c2ccccc2Cl)c1,0,0,29.0,0,0
O=C(N/N=C/c1ccccc1)c1[nH]c2ccc(Br)cc2c1-c1ccccc1,0,0,33.7,0,0
Cc1ccc(NS(=O)(=O)c2cc(NC(=O)c3ccc4c(c3)NC(=O)CS4)ccc2Cl)c(C)c1,0,0,37.4,0,52.2
C(=C\c1ccccc1)/CN1CCN(C(c2cccs2)c2nnnn2-c2ccc3c(c2)OCCO3)CC1 (centres undefined),-,-,0,-,-
N#CC1=C(N)Oc2cc(O)ccc2C1c1cccs1 (centres undefined),0,0,0,0,-
Cc1cc[n+](CC(=O)c2ccc(NC(=O)c3ccccc3)cc2)c2ccccc12,0,0,36.9,0,0
CCOC(=O)C1CCc2c(ccc3ccccc23)N1CCC#N (centres undefined),-,-,0,-,-
CCCCN(C=O)c1c(CC)nc2ccc(C(=O)N3CCN(S(=O)(=O)CC)CC3)cn12,-,-,0,-,-
Cc1ccc(S(=O)(=O)N(C(=O)c2ccncc2)c2ccc3oc4c(c3c2)CCCC4)cc1[N+](=O)[O-],0,0,35,0,0
CCC(=O)N1CCC1(C)C(=O)NCc1ccc(SC)cc1 (centres undefined),-,-,0,-,-
CCOc1ccc2oc(C(=O)OCC(=O)N(CC(C)C)c3c(N)n(Cc4ccccc4)c(=O)[nH]c3=O)c(C)c2c1,-,-,40,-,0
SMILES,PHOSPHO1 block,pCIP destab,NadD inh,UBC9 SUMO inh,NadD conf
O=C1NC[C@H](CCCCN2C[C@H](Cc3ccccc3)N(CCC3CCCCC3)C(=O)C2=O)N(CCc2ccc(O)cc2)C1=O,-,-,0,-,-
CCc1ccc(CCC(=O)N2CCN(S(=O)(=O)c3ccc(Br)cc3)CC2)cc1,-,-,0,-,-
CC1=C(C(=O)Nc2ccccc2)C(c2ccc(C)o2)n2c(s/c(=C\c3ccco3)c2=O)=N1 (centres undefined),0,0,34.1,71.8,0
Cc1cc(C)c2nc(SCC(=O)Nc3ccc(S(=O)(=O)N4CCCC4)cc3)c(C)cc2c1,0,0,36,0,0
COc1ccc(-c2csc(NC(=O)c3ccccc3NS(=O)(=O)c3ccc(C)cc3)n2)cc1,0,0,42,0,51
O=C/C(=C\Nc1ccc(Cl)cn1)c1nc2cc(Cl)ccc2o1,0,0,38,0,0
